NIH3T3 tox: Cytotoxic Profiling in NIH 3T3 Cell Line of Diverse Libraries Using Quantitative High-Throughput Screening; NIH 3T3 viability, CellTiter-Glo ATP luminescence, 48-72 h; AID 1345082, 2018; 94,000 tested, 4.3% active; Potency, µM (doses to about 96.7 µM), for the others: at the top dose activity change, negative = cytotoxicity, most hits filed as inhibitors; also: nearly all actives have a fitted effect of over 55% in size
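Cells were seeded at 400 per well, treated with pin-transferred compound, and kept 48 or 72 hr at 37 °C before CellTiter-Glo addition and luminescence imaging of cellular ATP.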
HEK cytotox: Cytotoxic Profiling in HEK 293 Cell Line of Diverse Libraries Using Quantitative High-Throughput Screening; HEK 293 viability, ATP luminescence (CellTiter-Glo), 48-72 h; Potency, µM (doses to about 115 µM), without a hit: at the top dose activity change, negative = cytotoxicity, actives largely listed as inhibitors; 94,000 tested, 6.6% active; AID 1345083, 2018; also: nearly all actives have a fitted effect of over 60% in size
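Cells seeded first (HEK 293, 250 cells/well), then compound added by pintool. Incubation ran 48 or 72 hr at 37 degree Celsius. CellTiter-Glo was added and luminescence imaged after 10 min at room temperature.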
NPR1 antag: Natriuretic polypeptide receptor (hNpr1) antagonism - Primary qHTS. 76,000 tested, 1.6% active. HEK293 hNpr1 GloSensor cGMP, ANP-stimulated luminescence. AID 1347048, 2019. Potency, µM (series often up to 46.3 µM), for the others: at the top dose activity change, negative = inhibition, hits mostly inhibitors; calls by dose curve; also: nearly all actives have a fitted effect of over 60% in size
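Compound pre-incubated 30 min at room temperature on GloSensor-loaded HEK293 cells stably carrying hNpr1 and the pGS-40F cGMP biosensor. Stimulation uses hNppA at 0.1 nM final; luminescence is taken at baseline and 20 min post-agonist.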
Luciferase inh: Firefly luciferase inhibition profiling of diverse chemical library using quantitative high-throughput screening; Potency, µM (top dose mostly 115 µM), most hits filed as inhibitors; 76,000 tested, 2.5% active; Luciferin 4-monooxygenase (Photinus pyralis), P08659; purified P. pyralis luciferase, luminescence, biochemical; AID 1347043, 2019; also: nearly all actives have a fitted effect of over 65% in size
Target sequence (P08659 whole entry, looked up): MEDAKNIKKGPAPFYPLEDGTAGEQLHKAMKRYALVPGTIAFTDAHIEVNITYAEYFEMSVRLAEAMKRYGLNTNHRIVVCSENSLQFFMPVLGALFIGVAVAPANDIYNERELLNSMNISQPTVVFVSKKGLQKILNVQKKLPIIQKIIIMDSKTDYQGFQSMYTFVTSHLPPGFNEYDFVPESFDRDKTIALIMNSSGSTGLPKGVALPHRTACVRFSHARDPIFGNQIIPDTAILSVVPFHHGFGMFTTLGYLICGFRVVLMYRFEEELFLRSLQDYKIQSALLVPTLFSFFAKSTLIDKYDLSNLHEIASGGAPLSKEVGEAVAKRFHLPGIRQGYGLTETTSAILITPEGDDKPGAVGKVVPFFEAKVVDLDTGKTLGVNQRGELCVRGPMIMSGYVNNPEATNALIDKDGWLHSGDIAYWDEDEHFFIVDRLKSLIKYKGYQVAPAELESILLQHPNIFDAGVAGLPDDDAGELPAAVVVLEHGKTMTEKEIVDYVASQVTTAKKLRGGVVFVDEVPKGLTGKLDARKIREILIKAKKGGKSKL
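Purified 10nM P. pyralis luciferase with 10uM D-luciferin and 10uM ATP in 50mM Tris acetate pH 7.5, 10mM Mg acetate, 0.01% Tween-20, 0.05% BSA. qHTS titration; luminescence read by CCD imager.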
GPT2 inhibitor: Primary qHTS assay for inhibitors of Glutamate pyruvate transaminase 2 (GPT2) | 100,000 tested, 0.25% active | Potency, µM (highest dose often 57.7 µM), for the others: at the highest dose activity change, negative = inhibition, actives largely listed as inhibitors | Alanine aminotransferase 2 (Homo sapiens), Q8TD30 | Recombinant GPT2, coupled pyruvate oxidase/HRP Amplex Red fluorescence; also: nearly all actives have a fitted effect of over 60% in size
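Recombinant GPT2 (10ng/uL) with 250uM a-KG and 2mM L-alanine, 30 min at room temperature, in HEPES pH 7.5 buffer. Pyruvate detected by pyruvate oxidase/HRP/Amplex Red fluorescence after 30 min in the dark; AOA (50uM) as positive control.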
* = called active by the depositor; [ ] = another dose, or the depositor's remark. A selection: hits, their analogues and other compounds. The true share with any hit is near 10%. Unless noted, calls follow the shape of the dose curve; as a rule, active = well fitted curve in the direction sought with a large enough effect; inconclusive = small, poorly fitted or top-dose-only effect, or another doubt; inactive = no such curve, though single readings can be large; an effect the other way counts as inactive or inconclusive. % is scaled to controls: 0 for no effect and ±100 for the full control effect; potency is read from the fitted curve at half-maximal effect.

Screening COCc1ccc2c(c1)c(OC(C)(C)C(=O)N(C)C)nn2Cc1ccccc1 returned NIH3T3 tox inconclusive, HEK cytotox -27.5%[172 µM], NPR1 antag 3.5%[70.6 µM], Luciferase inh inactive and GPT2 inhibitor inactive.
`CCN1C[C@H]2COc3ccc(C)cc3[C@H]2N(C(=O)c2ccccc2)CCC1=O` gave NIH3T3 tox -23.8% and HEK cytotox inconclusive.
For CCCCc1ccc(NC(=O)CN2C(=O)NC(c3ccc(C)cc3)C3=C2COC3=O)cc1 (configuration not stated) the results were NIH3T3 tox inconclusive, HEK cytotox 44.7µM*, NPR1 antag -14.1%, Luciferase inh inactive and GPT2 inhibitor inactive.
O=C(Nc1ccccc1)NC1CCN(Cc2cccc(-c3ccc(F)c(F)c3)c2)CC1 was read as NIH3T3 tox 15.8µM*, HEK cytotox 20µM* and GPT2 inhibitor -29.5%.
OCC1CN(C2CCC2)CC12CCN(Cc1ccc(F)cc1)CC2 (configuration not stated) was read as NIH3T3 tox inconclusive, HEK cytotox 44.7µM*, NPR1 antag -9.6%, Luciferase inh inactive and GPT2 inhibitor -1.7%.
For Cc1cccc(-c2cccc(CN3CCC(NC(=O)c4ccncc4)CC3)c2)c1 the results were NIH3T3 tox 31.6µM*, HEK cytotox 31.6µM* and GPT2 inhibitor -7.7%.
Screening O=C(O)CCC(=O)N1Cc2ccccc2CC2(CCCCN2CC2CCCC2)C1 (configuration not stated) returned NIH3T3 tox -3.4%, HEK cytotox -5.8% and GPT2 inhibitor inactive.
For Cc1ccccc1C(=O)NC1CCN(c2cc(-c3ccc(Cl)cc3)[nH]n2)C1 (configuration not stated) the results were NIH3T3 tox 39.8µM*, HEK cytotox inconclusive, NPR1 antag -13.8%, Luciferase inh inactive and GPT2 inhibitor -9.6%.
`Cc1ccc(NC(=O)N2CCC(CCNC(=O)CCc3ccccc3)CC2)cc1F` gave NIH3T3 tox inconclusive, HEK cytotox inconclusive, NPR1 antag -16.4%, Luciferase inh inactive and GPT2 inhibitor inactive.
For CN1CCN(c2cc(=O)c3ccnc(-c4ccnn4C)c3o2)CC1 the results were NIH3T3 tox 39.8µM*, HEK cytotox -7.0%[172 µM], NPR1 antag 1.5%[70.6 µM], Luciferase inh inactive and GPT2 inhibitor 0.7%[88.5 µM].
For Cc1ccccc1-c1cc(-c2c(C)noc2C)cc2c1C(=O)N(C)C2 the results were NIH3T3 tox inconclusive, HEK cytotox inconclusive, NPR1 antag -0.6%[70.6 µM], Luciferase inh inactive and GPT2 inhibitor -14.7%[88.5 µM].
CCNC(=O)N1CC(Oc2cccc(-c3nc(-c4ccccc4)no3)c2)C1 was read as NIH3T3 tox inconclusive, HEK cytotox 35.5µM*, NPR1 antag 3.6%, Luciferase inh inactive and GPT2 inhibitor 2.7%.
c1ccc(-c2noc(-c3cncnc3N3CCSCC3)n2)cc1 was read as NIH3T3 tox -15.1%, HEK cytotox 44.7µM*, NPR1 antag -7.2%, Luciferase inh inconclusive and GPT2 inhibitor 4.6%.
Screening CC(C)C(=O)N1CCC(Oc2cnc3c(ccn3-c3cncnc3)c2)CC1 returned NIH3T3 tox inconclusive, HEK cytotox -18.8%[172 µM], NPR1 antag -0.3%[70.6 µM], Luciferase inh inactive and GPT2 inhibitor 0.6%[88.5 µM].

High-throughput results as filed in PubChem.
